# Results reported in PubChem BioAssay (EPA / NIEHS).
# Where “and” joins values, the source holds several entries; their conditions need not be identical. Equal values may be shown once. More than one record can exist for a structure, and the calls need not agree. Calls of active or inactive are those of the source. Rule for the calls: active = hit-call score of the fitted dose curve at least 0.9, where 1 is the maximum; inactive = score below 0.9.
# Experiments:
# [1] = BSK_hDFCGF_SRB: Viability Assessment in the BioMAP Diversity Plus: hDFCGF Assay (AID 2283061); details: primary human foreskin fibroblasts;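 note: cells exposed to compound for 24 h before the read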
# Method in brief: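 Human foreskin primary fibroblasts were treated with compound and assessed 24 h after dosing. Total protein was measured by sulforhodamine B staining (0.1% SRB after 10% TCA fixation, 560 nm read) as a cytotoxicity marker, with bidirectional fitting against DMSO baseline.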
# [2] = read-out: TIMP metallopeptidase inhibitor 1 (TIMP1), TIMP1 (gene 7076); test: BSK_hDFCGF_TIMP1: BioMAP Diversity Plus: hDFCGF Assay for TIMP metallopeptidase inhibitor 1 (TIMP1) Biomarker Activity (AID 2283062); details: primary human foreskin fibroblasts; actives raise or lower the signal
# Method in brief: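 Primary human foreskin fibroblasts in the hDFCGF system were dosed with compound for 24 h, then TIMP-1 was measured by ELISA. Activity was fitted bidirectionally relative to DMSO control; parallel SRB staining assessed cytotoxicity.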
# [3] = read-out: Monokine induced gamma interferon (MIG), CXCL9 (gene 4283); test: BSK_hDFCGF_MIG: BioMAP Diversity Plus: hDFCGF Assay for Monokine induced gamma interferon (MIG) Biomarker Activity (AID 2283063); details: primary human foreskin fibroblasts; actives raise or lower the signal
# Method in brief: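 ELISA read-out of MIG from primary human dermal fibroblasts 24 h post-dosing. Gain or loss of signal fitted bidirectionally, DMSO as baseline.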
# [4] = read-out: Matrix Metallopeptidase 1 (MMP1), MMP1 (gene 4312); test: BSK_hDFCGF_MMP1: BioMAP Diversity Plus: hDFCGF Assay for Matrix Metallopeptidase 1 (MMP1) Biomarker Activity (AID 2283064); details: primary human foreskin fibroblasts; actives raise or lower the signal
# Method in brief: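 MMP1 levels quantified by ELISA 24 h after dosing human dermal fibroblast cultures, with parallel SRB total-protein staining for overt cytotoxicity. Data fitted in both directions against DMSO baseline.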
# [5] = read-out: Vascular cell adhesion molecule 1 (VCAM1), VCAM1 (gene 7412); test: BSK_hDFCGF_VCAM1: BioMAP Diversity Plus: hDFCGF Assay for Vascular cell adhesion molecule 1 (VCAM1) Biomarker Activity (AID 2283065); details: primary human foreskin fibroblasts; actives raise or lower the signal;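 for AC50: VCAM-1 protein level quantified by ELISA after 24 h chemical exposure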
# Method in brief: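 Primary human foreskin fibroblasts (hDFCGF system) were dosed with chemical and VCAM-1 was measured by ELISA 24 h later. Bidirectional curve fitting used DMSO as negative control and activity baseline.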
# [6] = read-out: Plasminogen activator inhibitor-1 (PAI1), SERPINE1 (gene 5054); test: BSK_hDFCGF_PAI1: BioMAP Diversity Plus: hDFCGF Assay for Plasminogen activator inhibitor-1 (PAI1) Biomarker Activity (AID 2283066); details: primary human foreskin fibroblasts; actives raise or lower the signal
# Method in brief: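 ELISA readout of PAI-1 from primary human skin fibroblast cultures, 24 h after compound addition. Gain or loss of signal was fitted bidirectionally against DMSO baseline.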
# [7] = read-out: Intercellular Adhesion Molecule 1 (ICAM1), ICAM1 (gene 3383); test: BSK_KF3CT_ICAM1: BioMAP Diversity Plus: KF3CT Assay for Intercellular Adhesion Molecule 1 (ICAM1) Biomarker Activity (AID 2283067); details: primary human keratinocytes with fibroblasts; actives raise or lower the signal
# Method in brief: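 Human keratinocyte plus foreskin fibroblast primary co-culture was exposed to chemical for 24 h. ICAM-1 was then quantified by ELISA, and the data were fit bidirectionally against DMSO as the negative control and baseline.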
# [8] = read-out: Interferon-gamma inducible Protein 10 (IP10), CXCL10 (gene 3627); test: BSK_KF3CT_IP10: BioMAP Diversity Plus: KF3CT Assay for Interferon-gamma inducible Protein 10 (IP10) Biomarker Activity (AID 2283068); details: primary human keratinocytes with fibroblasts; actives raise or lower the signal
# Method in brief: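 ELISA read-out of IP-10 after 24 h chemical dosing of human skin primary co-culture (keratinocytes, foreskin fibroblasts). Gain or loss of signal relative to DMSO, bidirectional curve fit.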
# [9] = BSK_KF3CT_SRB: Viability Assessment in the BioMAP Diversity Plus: KF3CT Assay (AID 2283069); details: primary human keratinocytes with fibroblasts
# Method in brief: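 Cytotoxicity was gauged by SRB staining (0.1% SRB, 10% TCA fixation, 560 nm) of parallel cultures at 24 h. The cells were primary human skin keratinocytes co-cultured with fibroblasts, and activity was fitted in both directions against DMSO.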
# [10] = read-out: Interleukin-1 alpha (IL1a), IL1A (gene 3552); test: BSK_KF3CT_IL1a: BioMAP Diversity Plus: KF3CT Assay for Interleukin-1 alpha (IL1a) Biomarker Activity (AID 2283070); details: primary human keratinocytes with fibroblasts; actives raise or lower the signal
# Method in brief: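 IL-1a was detected by ELISA 24 h after chemical treatment of a co-culture of human skin keratinocytes and foreskin fibroblasts. Gain or loss of signal was fitted against the DMSO baseline.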
# [11] = read-out: Transforming growth factor beta 1 (TGFb1), TGFB1 (gene 7040); test: BSK_KF3CT_TGFb1: BioMAP Diversity Plus: KF3CT Assay for Transforming growth factor beta 1 (TGFb1) Biomarker Activity (AID 2283072); details: primary human keratinocytes with fibroblasts; actives raise or lower the signal
# Method in brief: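 Read-out: ELISA for TGF-b1 in keratinocyte/foreskin fibroblast human skin co-culture, 24 h after dosing; bidirectional curve fit vs DMSO baseline; gain or loss of signal scored.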
# [12] = read-out: C-C motif chemokine 2 (Homo sapiens) (UniProt P13500); test: BSK_KF3CT_MCP1: BioMAP Diversity Plus: KF3CT Assay for Monocyte Chemoattractant Protein 1 (MCP1/CCL2) Biomarker Activity (AID 2283073); details: primary human keratinocytes with fibroblasts; actives raise or lower the signal
# Method in brief: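 Human keratinocyte plus foreskin fibroblast primary co-culture exposed to chemical for 24 h. MCP-1 levels measured by ELISA. Bidirectional curve fitting relative to DMSO negative control as baseline.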
# [13] = read-out: urokinase plasminogen activator (uPA), PLAU (gene 5328); test: BSK_KF3CT_uPA: BioMAP Diversity Plus: KF3CT Assay for urokinase plasminogen activator (uPA) Biomarker Activity (AID 2283075); details: primary human keratinocytes with fibroblasts; actives raise or lower the signal
# Method in brief: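 ELISA read-out of uPA 24 h after dosing human skin keratinocytes co-cultured with foreskin fibroblasts. Signal change fitted both ways relative to DMSO; sulforhodamine B on parallel cultures marks overt cytotoxicity.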
# [14] = read-out: CD40, CD40 (gene 958); test: BSK_LPS_CD40: BioMAP Diversity Plus: LPS Assay for CD40 Biomarker Activity (AID 2283076); details: primary human HUVEC with PBMC; actives raise or lower the signal
# Method in brief: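 Primary human umbilical vein endothelial cells co-cultured with peripheral blood mononuclear cells, LPS-stimulated, were dosed with chemical and read 24 h later. CD40 levels were measured by ELISA and fitted bidirectionally against DMSO as negative control and baseline.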
# [15] = read-out: E-selectin (Homo sapiens) (UniProt P16581); test: BSK_LPS_Eselectin: BioMAP Diversity Plus: LPS Assay for Eselectin Biomarker Activity (AID 2283077); details: primary human HUVEC with PBMC; actives raise or lower the signal
# Method in brief: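 Human umbilical vein endothelial cells co-cultured with peripheral blood mononuclear cells under LPS stimulation; E-selectin measured by ELISA 24 h after chemical dosing. Activity fitted bidirectionally against DMSO as negative control and baseline.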
# [16] = read-out: Interleukin-8 (IL8), CXCL8 (gene 3576); test: BSK_LPS_IL8: BioMAP Diversity Plus: LPS Assay for Interleukin-8 (IL8) Biomarker Activity (AID 2283078); details: primary human HUVEC with PBMC; actives raise or lower the signal
# Method in brief: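 Human umbilical vein endothelial cells co-cultured with PBMC were stimulated with LPS; IL-8 levels were measured by ELISA 24 h after chemical dosing. Activity was fitted bidirectionally against DMSO as negative control and baseline.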
# [17] = BSK_LPS_SRB: Viability Assessment in the BioMAP Diversity Plus: LPS Assay (AID 2283079); details: primary human HUVEC with PBMC;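 note: total protein by sulforhodamine B absorbance as a cytotoxicity measure; measured one day after compound addition; fitted in both directions against DMSO so loss or gain of signal counts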
# Method in brief: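 Human umbilical vein endothelial cells co-cultured with PBMC (LPS system) were dosed for 24 h. Total protein was stained with 0.1% sulforhodamine B after 10% TCA fixation, read at 560 nm, and fitted bidirectionally against DMSO baseline.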
# [18] = read-out: Interleukin-1 alpha (IL1a), IL1A (gene 3552); test: BSK_LPS_IL1a: BioMAP Diversity Plus: LPS Assay for Interleukin-1 alpha (IL1a) Biomarker Activity (AID 2283080); details: primary human HUVEC with PBMC; actives raise or lower the signal
# Method in brief: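 Human umbilical vein endothelial cells co-cultured with peripheral blood mononuclear cells were LPS-stimulated and exposed to test chemicals for 24 h. IL-1 alpha was quantified by ELISA, with bidirectional curve fitting against DMSO as the negative control and baseline.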
# [19] = read-out: TIMP metallopeptidase inhibitor 2 (TIMP2), TIMP2 (gene 7077); test: BSK_KF3CT_TIMP2: BioMAP Diversity Plus: KF3CT Assay for TIMP metallopeptidase inhibitor 2 (TIMP2) Biomarker Activity (AID 2283071); details: primary human keratinocytes with fibroblasts; actives raise or lower the signal
# Method in brief: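 ELISA readout of TIMP-2 in keratinocyte plus foreskin fibroblast co-cultures (human skin primary cells), 24 h post-dose. Gain or loss of signal fitted relative to DMSO.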
# [20] = read-out: Matrix Metallopeptidase 9 (MMP9), MMP9 (gene 4318); test: BSK_KF3CT_MMP9: BioMAP Diversity Plus: KF3CT Assay for Matrix Metallopeptidase 9 (MMP9) Biomarker Activity (AID 2283074); details: primary human keratinocytes with fibroblasts; actives raise or lower the signal;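 for AC50: MMP9 protein level quantified by ELISA in the co-culture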
# Method in brief: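 MMP-9 quantified by ELISA after 24 h chemical treatment of primary human skin keratinocyte/fibroblast co-cultures; gain or loss fitted against DMSO, with parallel SRB staining (0.1% SRB, 560 nm) for overt cytotoxicity.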
# Sequence of E-selectin (Homo sapiens) (P16581 whole entry, looked up): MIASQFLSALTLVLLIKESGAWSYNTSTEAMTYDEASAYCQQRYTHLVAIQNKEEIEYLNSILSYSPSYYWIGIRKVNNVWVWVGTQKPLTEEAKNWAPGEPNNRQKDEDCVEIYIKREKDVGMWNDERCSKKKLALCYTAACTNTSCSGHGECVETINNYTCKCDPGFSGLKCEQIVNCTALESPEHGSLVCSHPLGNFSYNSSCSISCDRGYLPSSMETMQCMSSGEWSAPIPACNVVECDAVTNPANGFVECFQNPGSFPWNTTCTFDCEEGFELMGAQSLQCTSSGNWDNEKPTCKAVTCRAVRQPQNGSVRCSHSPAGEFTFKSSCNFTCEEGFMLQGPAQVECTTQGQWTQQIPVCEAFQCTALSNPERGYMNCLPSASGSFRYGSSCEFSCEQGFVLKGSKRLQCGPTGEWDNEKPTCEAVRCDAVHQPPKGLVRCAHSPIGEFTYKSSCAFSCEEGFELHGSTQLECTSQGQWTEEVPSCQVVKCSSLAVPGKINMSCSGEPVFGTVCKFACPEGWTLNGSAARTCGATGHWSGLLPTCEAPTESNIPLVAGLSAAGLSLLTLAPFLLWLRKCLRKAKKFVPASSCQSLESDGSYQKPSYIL
smiles,measurement,setting,value
O=Cc1ccco1,outcome,[1],inactive
same,outcome,[2],inactive
same,outcome,[3],inactive
same,outcome,[4],inactive
same,outcome,[5],inactive
same,outcome,[6],inactive
same,outcome,[7],inactive
same,outcome,[8],inactive
same,outcome,[9],inactive
same,outcome,[10],inactive
same,outcome,[11],inactive
same,outcome,[12],inactive
same,outcome,[13],inactive
same,outcome,[14],inactive
same,outcome,[15],inactive
same,outcome,[16],inactive
same,outcome,[17],inactive
same,outcome,[18],inactive
Cc1ccc(N)cc1,outcome,[1],inactive
same,outcome,[3],inactive
same,outcome,[4],inactive
same,outcome,[5],inactive
same,outcome,[6],inactive
same,outcome,[7],inactive
same,outcome,[8],inactive
same,outcome,[9],inactive
same,outcome,[10],inactive
same,outcome,[19],inactive
same,outcome,[11],inactive
same,outcome,[12],inactive
same,outcome,[20],inactive
same,outcome,[13],inactive
same,outcome,[14],inactive
same,outcome,[15],inactive
same,outcome,[16],inactive
same,outcome,[17],inactive
same,outcome,[18],inactive
Cc1cc(N=Nc2ccccc2C)ccc1N,AC50,[1],34.5 µM (active)
same,AC50,[3],33.4 µM (active)
same,outcome,[4],inactive
same,AC50,[5],23.5 µM (active)
same,AC50,[6],32.1 µM (active)
same,AC50,[7],31.8 µM (active)
same,AC50,[8],33.7 µM (active)
same,AC50,[9],29.9 µM (active)
same,AC50,[10],37.9 µM (active)
same,AC50,[19],20 µM (active)
same,AC50,[11],28.5 µM (active)
same,outcome,[12],inactive
same,AC50,[20],19.9 µM (active)
same,AC50,[13],39.2 µM (active)
same,outcome,[14],inactive
same,outcome,[15],inactive
same,outcome,[16],inactive
same,AC50,[17],9.83 µM (active)
same,outcome,[18],inactive
CCNS(=O)(=O)C(F)(F)C(F)(F)C(F)(F)C(F)(F)C(F)(F)C(F)(F)C(F)(F)C(F)(F)F,AC50,[1],28.8 µM (active) and 44.8 µM (active) and 47.8 µM (active)
same,AC50,[3],19.3 µM (active) and 28.3 µM (active) and 36 µM (active)
same,AC50,[4],49.2 µM (active) and 49.6 µM (active)
same,outcome,[4],inactive
same,AC50,[5],5.73 µM (active) and 13.5 µM (active)
same,AC50,[6],30.1 µM (active) and 23.3 µM (active) and 47.3 µM (active)
same,AC50,[7],46.2 µM (active)
same,outcome,[7],inactive
same,AC50,[8],20.9 µM (active) and 30.5 µM (active) and 43.7 µM (active)
same,AC50,[9],46.1 µM (active)
same,outcome,[9],inactive
same,AC50,[10],41.5 µM (active) and 47.7 µM (active)
same,outcome,[10],inactive
same,AC50,[11],19.3 µM (active)
same,AC50,[12],47.8 µM (active)
same,outcome,[12],inactive
same,AC50,[13],50.5 µM (active) and 47.5 µM (active)
same,outcome,[13],inactive
same,AC50,[14],46.1 µM (active) and 42.2 µM (active)
same,outcome,[14],inactive
same,outcome,[15],inactive
same,AC50,[16],30 µM (active)
same,outcome,[16],inactive
same,outcome,[18],inactive
C1=Cc2cccc3cccc1c23,outcome,[1],inactive
same,outcome,[2],inactive
same,outcome,[3],inactive
same,outcome,[4],inactive
same,outcome,[5],inactive
same,outcome,[6],inactive
same,outcome,[7],inactive
same,outcome,[8],inactive
same,outcome,[9],inactive
same,outcome,[10],inactive
same,outcome,[11],inactive
same,outcome,[12],inactive
same,outcome,[13],inactive
same,outcome,[14],inactive
same,outcome,[15],inactive
same,outcome,[16],inactive
same,outcome,[18],inactive
OCCOCCO,outcome,[1],inactive
same,outcome,[2],inactive
same,outcome,[3],inactive
same,outcome,[4],inactive
same,outcome,[5],inactive
same,outcome,[6],inactive
same,outcome,[7],inactive
same,outcome,[8],inactive
same,outcome,[9],inactive
same,outcome,[10],inactive
same,outcome,[11],inactive
same,outcome,[12],inactive
same,outcome,[13],inactive
same,outcome,[14],inactive
same,outcome,[15],inactive
same,outcome,[16],inactive
same,outcome,[18],inactive
